# HP1b chromo inh – inhibitors of HP1-beta chromodomain binding to methylated histone tails | Potency, µM (series often up to 114 µM), for inactives: top-dose activity change, negative = inhibition, hits mostly inhibitors | AlphaScreen HP1-beta / biotin-H3K9me3 peptide binding | AID 540317 | 390,000 tested, 0.56% active; further: potency means the concentration at half of the fitted maximal effect; nearly all actives have a fitted effect of over 70% in size
#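 AlphaScreen: HP1-beta (50 nM) preformed 30 min with biotin-H3(1-18)K9me3 peptide (50 nM) in PBS pH 7.4, 0.01% Tween-20. Compound added for 30 min at RT, then streptavidin donor/nickel chelate acceptor beads (10 ug/mL) for 30 min.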
# BAZ2B inh – BAZ2B (human) inhibition | AlphaScreen BAZ2B-H3K14Ac peptide displacement | 360,000 tested, 4.4% active | AID 504333 | Potency, µM (highest dose often 114 µM), inactives show top-dose activity change, negative = inhibition, most hits filed as inhibitors; further: potency means the concentration at half of the fitted maximal effect; on the % scale 0 is the no-effect control and ±100 the full control effect; nearly all actives have a fitted effect of over 60% in size
#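 AlphaScreen displacement: compounds (up to 110uM) incubated 30 min at room temperature with a preformed 50 nM BAZ2B/50 nM biotinylated H3K14Ac peptide complex in PBS pH 7.4 with Tween-20. Donor and acceptor beads at 10 ug/mL final added, 20 min light-protected before reading.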
# JMJD2A Tudor inh – blocks the human JMJD2A Tudor domain; O75164; AlphaScreen JMJD2A-Tudor / H3K4me3 peptide binding; Potency, µM (titrated, usually from 114 µM), for the others: at the top dose activity change, negative = inhibition, usual class: inhibitors; 390,000 tested, 4.4% active; AID 504339; further: potency means the concentration at half of the fitted maximal effect; on the % scale 0 is the no-effect control and ±100 the full control effect; nearly all actives have a fitted effect of over 50% in size
# Target sequence (O75164 whole entry, looked up, the tested form may be a part): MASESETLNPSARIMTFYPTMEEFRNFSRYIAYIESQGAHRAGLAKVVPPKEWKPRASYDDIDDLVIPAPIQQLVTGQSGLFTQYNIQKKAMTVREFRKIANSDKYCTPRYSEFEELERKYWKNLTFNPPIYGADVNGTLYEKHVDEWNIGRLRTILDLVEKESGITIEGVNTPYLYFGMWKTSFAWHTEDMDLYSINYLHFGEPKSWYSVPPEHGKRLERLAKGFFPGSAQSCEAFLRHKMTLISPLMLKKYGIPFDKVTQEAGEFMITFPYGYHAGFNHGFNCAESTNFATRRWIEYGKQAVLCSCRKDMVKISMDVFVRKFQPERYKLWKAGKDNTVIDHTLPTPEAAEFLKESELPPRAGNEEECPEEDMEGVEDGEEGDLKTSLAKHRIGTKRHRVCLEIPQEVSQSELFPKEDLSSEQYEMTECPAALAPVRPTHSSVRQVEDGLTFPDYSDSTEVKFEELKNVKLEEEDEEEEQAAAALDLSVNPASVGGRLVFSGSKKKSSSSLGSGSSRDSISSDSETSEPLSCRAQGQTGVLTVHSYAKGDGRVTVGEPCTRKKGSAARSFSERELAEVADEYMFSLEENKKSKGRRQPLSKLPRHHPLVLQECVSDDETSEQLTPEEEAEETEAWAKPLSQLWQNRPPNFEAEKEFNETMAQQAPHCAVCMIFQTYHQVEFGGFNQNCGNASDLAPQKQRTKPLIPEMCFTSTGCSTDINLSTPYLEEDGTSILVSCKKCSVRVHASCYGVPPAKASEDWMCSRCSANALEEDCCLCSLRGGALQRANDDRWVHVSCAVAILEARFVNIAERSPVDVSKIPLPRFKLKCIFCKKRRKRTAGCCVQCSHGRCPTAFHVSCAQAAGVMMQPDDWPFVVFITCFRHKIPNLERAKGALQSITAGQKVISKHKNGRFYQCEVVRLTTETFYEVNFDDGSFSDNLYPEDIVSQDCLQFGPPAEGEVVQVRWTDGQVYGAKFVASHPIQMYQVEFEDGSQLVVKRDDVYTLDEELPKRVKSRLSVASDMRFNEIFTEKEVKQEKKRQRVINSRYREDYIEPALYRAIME
# CtBP-E1A blk – blocks the CtBP interaction with E1A | activity change, % (no concentration beside the values) | AlphaScreen GST-E1A/His-CtBP binding, 1536-well; active compounds read low | 340,000 tested, 0.49% active; in the data active means activity change below about -65%; inconclusive means mostly about -30% to -63%; further: on the % scale 0 is the no-effect control and ±100 the full control effect
#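 Protein mix (5X: 125 nM each GST-E1A, His-CtBP) was incubated with pinned compound 2 h at 37 deg C in dark, in 50 mM Tris pH 8.0 buffer with 300 mM NaCl. Glutathione donor and nickel acceptor beads followed; AlphaScreen signal read after 1 h.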
# G9a inh – blocks human histone lysine methyltransferase G9a. G9a H3K9 monomethylation, AlphaScreen, 2 h. AID 504332. 350,000 tested, 8.8% active. Potency, µM (doses to about 102 µM), for inactives: at the top dose activity, negative = inhibition, hits mostly inhibitors; further: potency means the concentration at half of the fitted maximal effect; on the % scale 0 is the no-effect control and ±100 the full control effect; nearly all actives have a fitted effect of over 75% in size
#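 AlphaScreen detection with an anti-monomethyl H3K9 antibody quantified product after a 2 h room-temperature reaction containing 500 nM biotinylated H3K9 peptide, 20 µM SAM and 20 nM enzyme, which had been preincubated 15 min with compound.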
# Six1-Eya2 blk – inhibitors of human Six1/Eya2 interaction; AID 651725; AlphaScreen GST-Six1/His-Eya2 binding, biochemical; active compounds read low; 360,000 tested, 0.56% active; activity change, % (test concentration not listed); in the data active means activity change below about -65%; inconclusive means mostly about -30% to -63%; further: on the % scale 0 is the no-effect control and ±100 the full control effect
#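 Six1/Eya2 binding was read as AlphaScreen signal after compounds were pinned into GST-Six1 plus His-tagged Eya2 (5X stock 250/500 nM) in pH 8.0 Tris/NaCl/TCEP buffer, beads added, then incubated 1 h, 37 C, dark.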
# * = called active by the depositor; ? = inconclusive; · = not tested or not shown; ! = not active in a repeat; [ ] = another dose, or the depositor's remark. This is a sample that favours compounds with a hit; in the whole collection about 10% have one here. Unless noted, the call rests on the fitted dose curve; in most records, active means well fitted inhibition curve with a large enough effect; inconclusive means small, poorly fitted or top-dose-only effect; inactive means no such curve, though single readings can be large or run the other way.
SMILES,HP1b chromo inh,BAZ2B inh,JMJD2A Tudor inh,CtBP-E1A blk,G9a inh,Six1-Eya2 blk
Cc1nnc(NC(=O)CSc2nc3[nH]ncc3c(=O)[nH]2)s1,34%,-24%,-7%,·,35µM*,4
COc1ccccc1NC(=O)CN(c1cc(C)cc(C)c1)S(=O)(=O)c1c(C)[nH]c(=O)[nH]c1=O,57%,-13%,-8%,·,2%[59 µM],·
Cc1oc2c(c1C(=O)NCc1cc(C(=O)O)co1)CCCC2,44%,0%,-7%[57.1 µM],-1,-3%,-3
CC(C)(C)CC(=O)NCC(c1ccc2c(c1)OCO2)N1CCN(c2ccccc2)CC1 (centres undefined),19%[57 µM],-37%,-16%,·,-24%[59 µM],·
CCOC(=O)c1ccc(OS(=O)(=O)c2ccccc2)c(OC)c1,69%,65%,89µM*,8,5%[59 µM],10
CC1(C)Cc2ccccc2/C(=C/C(=O)N2CCCCCC2)N1,0%,56µM*,?,-18,35µM*,-7
CC(=O)c1ccc(N/N=C2/CCCNC2=O)cc1,36%,-2%,-30%,0,25%,-8
CCOC(=O)C(C)Sc1ccc2nnc(-c3ccc(F)cc3)n2n1 (centres undefined),40%,0%,-6%,-4,7.9µM*,-2
CC(=O)c1ccc(NC(=O)Cn2cc3c(n2)CCCC3)cc1,18%,1%,-13%,·,4%[59 µM],·
CC1CSc2nc3sc4c(c3c(=O)n21)CCCC4 (centres undefined),42%,-2%,-30%,2,20µM*,4
O=C1N/C(=C/c2cccn2-c2ccccc2)C(=O)N1Cc1ccc(F)cc1,12%,-24%,-30%,13,13µM*,0
Cc1ccc(Cl)cc1N1CCN(CCCNC(=O)c2nnc(Cc3cccc(Cl)c3)o2)CC1,8%,?,-24%,·,-49%[59 µM],·
COc1ccc(N(Cc2cccs2)C(=O)COc2cccc(Cl)c2)cc1,113%,79%,55%,·,97%[59 µM],·
FC(F)(F)c1ccc(N2CCOCC2)c(NC2=NCCCCC2)c1,18%,?,-15%,2,50µM*,-1
Cc1ccc(SCC(=O)Nc2ccc(S(=O)(=O)Nc3ncccn3)cc2)cc1,19%,-17%,-22%,·,45µM*,5
CN(Cc1ccccc1)C(=O)Cn1ncc2c3ccccc3n(Cc3cccc(Cl)c3)c2c1=O,-2%,?,?,·,-5%[59 µM],·
CC(C)CN(C(=O)CSc1nc2ccccc2[nH]1)c1c(N)n(Cc2ccccc2)c(=O)[nH]c1=O,·,·,·,-20,·,5
O=C(NC1CCSc2ccccc21)c1ccc([N+](=O)[O-])cc1 (centres undefined),31%,-26%,-15%,-5,-11%,-4
Cc1ccc(NC(=O)N2CCc3ccccc32)cc1C,49%,0%,3%,7,7%,3
Cc1ccc(NS(=O)(=O)c2ccc(N3C(=O)CCC3=O)cc2)cc1,29%,0%,30%,-1,50µM*,0
O=C(Cn1c(=O)c2sccc2n(Cc2ccc([N+](=O)[O-])cc2)c1=O)NCCc1ccccc1,-18%,3%,-15%,-89*,42%[59 µM],?
CS(=O)(=O)Cc1nc2ccccc2oc1=O,20%,-22%,26%,-5,40µM*,1
COc1ccc(C(=O)N(Cc2ccco2)Cc2ccco2)cc1,10%,-30%,-22%,·,8%[59 µM],·
CC1=C(/C=C/C(C)=C/C=C/C(C)=C/C(=O)O)C(C)(C)CCC1,25%,?,-20%,2,50µM*!,14
CCOc1ccc(-n2c(SCc3nc(-c4ccc(OC)cc4)no3)nnc2-c2ccncc2)cc1,7%,-32%,-28%,·,-7%[59 µM],·
SMILES,HP1b chromo inh,BAZ2B inh,JMJD2A Tudor inh,CtBP-E1A blk,G9a inh,Six1-Eya2 blk
O=[N+]([O-])c1ccc(NC(=S)NCCc2ccccc2)cc1,?,?,?,-9,45µM*,-10
C/C(=N\NC(=S)NCCc1ccccc1)c1cccs1,?,35µM*,?,-24,?,-26
O=C(O)c1cc(C(=O)O)cc(N2C(=O)CSC2=S)c1,-8%,?,4%,11,18µM*,-12
Cc1c(C(=O)NCCN(C)C)sc2nc3n(c(=O)c12)CCC3,23%,2%,-15%,·,-5%[59 µM],·
COc1cccc(Cn2c(CNC(=O)C(C)C)nc3cccnc32)c1,25%[57 µM],0%,-4%,·,13%[59 µM],·
CCOc1ccc(OCC)c(NC(=O)c2cc(-c3cccs3)nc3ccccc23)c1,28%,2%,-17%,·,-35%[59 µM],·
Cn1c(SCC(=O)NNC(=O)Cc2ccccc2)nc2ccccc2c1=O,-11%,-7%,22µM*,·,16%,-20
CC(C)(CC(=O)NCc1ccc(Cl)cc1Cl)CC1=NS(=O)(=O)c2ccccc2N1,30%,-10%,-22%,·,-10%[59 µM],·
CCN(CC)S(=O)(=O)c1ccc2nc(CCl)[nH]c2c1,64%,-19%,-24%,-15,50µM*,17
CC1CC=CC2C1C(=O)N(Cc1ccccc1)C2c1ccc(Br)cc1F (centres undefined),63%,·,5%,·,·,·
N#Cc1cc2c(nc1SCc1ccncc1)CCC2,10%,3%,22µM*,-4,3.2µM*,2
Cc1ccc(C2/C(=C(/O)c3ccccc3)C(=O)C(=O)N2CCN2CCOCC2)o1 (centres undefined),35%,-30%,-29%,7,?,5
Cc1cc(C)c2c(=O)cc(CSCC(=O)Nc3ccccc3Cl)[nH]c2c1,28%[57 µM],0%,-8%,·,1%[59 µM],·
COc1ccc(-n2c(CNC(=O)c3cccs3)n[nH]c2=S)cc1,5%,-4%,22µM*,5,20µM*,1
COc1ccccc1N1CCN(CCCCN2C(=O)CCC2=O)CC1,·,·,·,·,-9%[59 µM],·
COc1ccc(-c2cc(-c3ccco3)[nH]c(=O)c2C#N)cc1,17%,56µM*,?,10,·,5
CCSC1=NC2(CCN(C(=O)NC3CCCCC3)CC2)N=C1c1ccc(Cl)cc1,39%,8%[57.1 µM],3%,·,-4%[59 µM],·
CCC(=O)Oc1ccc2c(c1)O/C(=C\c1ccco1)C2=O,?,?,-30%,6,50µM*,5
Cc1ccc2occ(-c3nn[nH]n3)c(=O)c2c1,15%,50µM*,28µM*,-7,?,0
COc1ccc(N(CC(=O)Nc2cccc(C)c2C)S(=O)(=O)c2c(C)n[nH]c2C)cc1,16%,-13%[57.1 µM],-23%,-66*,32%[0.501 µM],?
COC(=O)c1ccc(C)c(N(CCO)CCO)c1,42%,-4%,0%,5,25µM*,7
Fc1ccccc1OCCCCN1CCCCC1,-12%,?,79µM*,0,50µM*,6
Cc1ccccc1OCc1nc2ccccc2n1Cc1ccccc1Cl,73%,48%,39%,·,3%[59 µM],·
O=C(N/N=C/c1c(O)ccc2ccccc12)c1ccc(Br)o1,-6%,56µM*,?,?,?,?
O=C(N/N=C/c1c(O)ccc2ccccc12)c1cccnc1,49%,-12%,50µM*,-92*,22%,-67*

# Screens deposited in PubChem BioAssay by National Center for Advancing Translational Sciences (NCATS).
